# TSHR ag – activates the human thyroid stimulating hormone receptor; P16473; HEK293-CNG-TSHR cells (CNG channel as cAMP sensor), membrane potential dye, cAMP; Potency, µM (highest dose often 57.1 µM), inactives show top-dose activation, most hits filed as activators; 73,000 compounds, 0.48% hits; AID 926; active = well fitted activation curve with a large enough effect in the main read-out, with a control signal flat, not every such curve was filed as active; inconclusive = small, poorly fitted or top-dose-only effect, or a change in a side signal; inactive = no such curve, though single readings can be large or run the other way; % of control where 0% means no effect;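 note: the control signal comes from parental cells without the receptor; potency is the fitted concentration of half-maximal effect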
# Target sequence (P16473 whole entry, looked up): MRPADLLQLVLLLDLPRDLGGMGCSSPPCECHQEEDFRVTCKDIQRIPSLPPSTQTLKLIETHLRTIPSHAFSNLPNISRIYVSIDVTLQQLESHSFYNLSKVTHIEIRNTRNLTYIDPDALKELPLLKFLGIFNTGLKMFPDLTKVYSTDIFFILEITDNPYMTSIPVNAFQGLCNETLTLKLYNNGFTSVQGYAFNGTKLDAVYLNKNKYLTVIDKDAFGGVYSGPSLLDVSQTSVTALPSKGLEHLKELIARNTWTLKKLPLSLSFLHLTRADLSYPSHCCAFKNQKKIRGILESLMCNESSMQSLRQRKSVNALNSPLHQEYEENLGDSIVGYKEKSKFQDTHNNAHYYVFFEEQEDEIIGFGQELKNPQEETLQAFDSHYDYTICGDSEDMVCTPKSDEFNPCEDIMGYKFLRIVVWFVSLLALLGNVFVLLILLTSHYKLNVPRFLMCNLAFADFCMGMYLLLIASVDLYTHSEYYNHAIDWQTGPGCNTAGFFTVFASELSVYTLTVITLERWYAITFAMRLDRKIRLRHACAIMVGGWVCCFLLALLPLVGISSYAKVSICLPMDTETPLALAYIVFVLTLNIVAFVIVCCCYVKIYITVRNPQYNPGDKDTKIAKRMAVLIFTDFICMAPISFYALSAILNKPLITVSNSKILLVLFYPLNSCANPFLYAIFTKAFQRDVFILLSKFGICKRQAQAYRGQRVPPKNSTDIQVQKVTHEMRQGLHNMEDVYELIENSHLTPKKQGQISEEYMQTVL
#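 HEK 293 cells stably expressing TSHR and a cAMP-gated CNG channel; parental CNG-only cells as counterscreen. Cells preloaded 60 min with membrane potential dye plus 100 uM RO 20-1724, then compound 30 min; fluorescence read at 590 nm.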
# IkB signaling – inhibitors of IkB signaling in ABC-DLBCL cells; ABC-DLBCL IkBa-CBG/CBR dual luciferase ratio, 4 h; response scale: scaled: untreated 0%, proteasome inhibitor 100%; Potency, µM (doses to about 57.1 µM), inactives show at the top dose IkBa stabilization activation; 110,000 compounds, 0.04% hits; active = well fitted curve in the direction sought with a large enough effect in the signal ratio, not every such curve was filed as active; inconclusive = small, poorly fitted or top-dose-only effect, or a change in a side signal; the % refers to the signal ratio;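 note: potency is the fitted concentration of half-maximal effect; the direction sought is a rising ratio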
#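 Curves were fitted separately to fusion (green), unfused (red) and ratio luminescence, then classed by r2, magnitude and activity. Cells: OCI-Ly3, 4 h compound plus doxycycline at 37C; 10 uM MG-132 defined full response.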
# Hsp90 Hop PPI – changes Hsp90-Hop TPR2A binding signal, up or down | Potency, µM (doses to about 57 µM), without a hit: top-dose activity change, negative = inhibition | AID 595 | AlphaScreen TPR2A-His6 binding biotin-Hsp90 C-terminal peptide | 71,000 compounds, 0.44% hits; active = well fitted curve in either direction with a large enough effect; inconclusive = small, poorly fitted or top-dose-only effect, or another doubt; note: potency is the fitted concentration of half-maximal effect; % is set by controls: 0 for no effect and ±100 for the full control effect
# CRE-bla Fsk – alters forskolin-stimulated CRE reporter signaling in CHO cells; CHO CRE-bla reporter (cAMP response element driving beta-lactamase), forskolin EC10, beta-lactamase ratio; Potency, µM (top dose mostly 38.2 µM), inactives show at the highest dose activity change, negative = inhibition, actives largely listed as activators; 71,000 compounds, 2.5% hits; active = well fitted activation curve with a large enough effect in the signal ratio, with a control signal flat, not every such curve was filed as active; inconclusive = small, poorly fitted or top-dose-only effect, or effect the other way, or a change in a side signal; the % refers to the signal ratio; note: potency is the fitted concentration of half-maximal effect; % of control where 0% means no effect
#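 Modulation of forskolin-driven signalling is measured in CHO cells carrying a CRE-controlled beta-lactamase reporter. Cells are stimulated with EC10 NKH 477 in the presence of titrated compound for 3 h at 37 °C, then loaded with CCF4 for 2 h at room temperature.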
# HEK293 cAMP cs – parental HEK293 cAMP activation (counter-screen); parental HEK293 CNG cAMP sensor, membrane potential fluorescence; Potency, µM (series often up to 57.1 µM), without a hit: at the top dose activation, hits mostly activators; AID 938; 73,000 compounds, 2.5% hits; note: potency is the fitted concentration of half-maximal effect; % of control where 0% means no effect; nearly all actives have a fitted effect of over 55% in size
#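 Parental HEK 293 cells stably expressing a modified CNG channel (no TSHR) report cAMP rise as membrane depolarization. Membrane potential dye with 100 uM RO 20-1724 was loaded for 60 min at room temperature, then compound added for 30 min; fluorescence read at 590 nm.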
# CHO tox 24h – CHO cell toxicity at 24 h by ATP luminescence; 120 tested, under 10 active; activity, negative = viability loss, % at 46.1 µM; CRE-bla CHO viability, ATP luminescence, 24 h; AID 905; shares compounds with CRE-bla Fsk
# CHO tox 40h – CHO cell toxicity at 40 h by ATP luminescence. CRE-bla CHO viability, ATP luminescence, 40 h. AID 906. shares compounds with CRE-bla Fsk. Potency, µM, for the others: max response, most hits filed as inhibitors. 120 tested, under 10 active
# CREB luc CRC – confirmation of CRE signaling potentiators in HEK293 CREB reporter cells. AID 907. shares compounds with CRE-bla Fsk. 120 compounds, 80% hits. Potency, µM (top dose mostly 38.3 µM), without a hit: top-dose activity, positive = activation, most hits filed as activators. HEK293 CRE-luc2P, NKH477 EC10 potentiation, luminescence, 4 h
# HEK293 cAMP cnt – counter-screen for TSH receptor agonists: cAMP in parental HEK293 cells | shares compounds with TSHR ag | parental HEK293 CNG biosensor, cAMP membrane potential fluorescence | activity change, negative = inhibition, % at 32.9 µM | 150 tested, under 10 active | AID 953
# Starred values were filed as active, the others as inactive; ? = inconclusive; . = not tested or not shown; [ ] = dose if it differs, or a comment. An excerpt weighted towards active compounds, which were near 3.5% of everything screened. Unless noted, calls come from the whole dose curve; as a rule, active = well fitted curve in the direction sought with a large enough effect; inconclusive = small, poorly fitted or top-dose-only effect, or another doubt; inactive = no such curve, though single readings can be large; an effect the other way counts as inactive or inconclusive.
SMILES,TSHR ag,IkB signaling,Hsp90 Hop PPI,CRE-bla Fsk,HEK293 cAMP cs,HEK293 cAMP cnt,others
c1ccncc1,?,1%,-4%,-8%,?,.,
O=C(Nc1ccccn1)NC12CC3CC(CC(C3)C1)C2,20µM*,2%,-3%,-21%,26%,-9,
CCn1c(C)c(C(=O)O)c2cc(OC)ccc21,0%,1%,-2%,-18%,-7%,6[25.6 µM],
CCC(=NCC1CCCO1)c1c(O)n(Cc2ccccc2)c(=O)[nH]c1=O (configuration not stated),1%,-3%,-1%,?,4%,6[25.6 µM],
Cn1c(O)c(C=NCCOc2ccc(Cl)cc2)c(=O)n(C)c1=O,4%,4%,-3%,10µM*,-2%,.,CHO tox 24h=1;CHO tox 40h=-13%;CREB luc CRC=13µM*
CC12CCC(=O)C=C1CCC1C2CCC2(C)C(O)CCC12 (configuration not stated),13%,1%,-2%,3%,5%,.,
COc1ccc(N=C(C)c2c(O)n(C)c(=O)n(C)c2=O)c(OC)c1,11%,-1%,-1%,?,10%,.,CHO tox 24h=-3;CHO tox 40h=-13%;CREB luc CRC=13µM*
c1ccc(N2CC3(CCNCC3)C2)nc1,-3%,1%[11.4 µM],-3%,-5%,6%,.,
C=CCn1c(O)c(C(CC)=Nc2cc(OC)ccc2OC)c(=O)[nH]c1=O,-1%[11.4 µM],1%,-6%,?,9%,.,

# Bioassay records: PubChem BioAssay, National Center for Advancing Translational Sciences (NCATS)
